These results are taken from PubChem BioAssay.

Assay [1] is described as follows: circadian clock period modulators, cell-based, LOPAC library, luminescence reporter (AID 2774).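 Further: values are relative to mean of DMSO wells on each plate.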 The settings on record: circadian reporter cells, at 7 µM, actives lie on both sides.
In assay [2] the test system is Hepatitis C virus NS3 helicase. Nature of the assay: HCV NS3 helicase inhibitors, primary screen, biochemical, fluorescence polarization, LOPAC1280 library (AID 687035; in the data active means inhibition above about 37%). As to conditions: Purified HCV NS3 helicase, Cy5-dT15 ssDNA binding fluorescence polarization; stronger effect = higher value; concentration not given here.
A short description of assay [3]: Cy5 fluorescence quenching or enhancement artefacts, artefact control for HCV NS3 helicase inhibitor project, biochemical, LOPAC1280 (AID 687037). The settings on record: Cy5-DNA-NS3h complex fluorescence interference counterscreen.
A short description of assay [4]: kinase inhibitors against Plasmodium liver-stage infection, cell-based, known kinase inhibitor set, luminescence, hepatoma host viability (AID 624392).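 Further: infected cells incubated roughly two days before readout.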 As to conditions: Plasmodium liver stage in hepatoma cells, luciferase luminescence, concentration not given here; liver cell % of control: measured here: host liver cell viability; parasite % of control: stronger effect = lower value.

Assay [5] in a line: hESC survival regulators, cell-based (AID 493140).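 Further: cells exposed to compounds for four days before counting.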 As to conditions: human embryonic stem cell survival screen; stronger effect = higher value.
A short description of assay [6]: liver-stage malaria parasite growth inhibition, primary screen, cell-based, HepG2, luciferase luminescence, HepG2 viability (AID 624349; in the data active means parasite load remaining mostly below about 12%, no sharp cut-off; inactive means mostly above about 10%;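 further: 100% = mean of DMSO negative control wells on the same plate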). The settings on record: P. berghei liver stage in HepG2, luciferase luminescence, concentration not given here; parasite load remaining: stronger effect = lower value; viability: measured here: HepG2 viability without parasites.
Assay [7] concerns Neuropilin-2 / VEGF-C interaction (human). Kind of assay: inhibitors of NRP2–VEGF-C binding, biochemical, microplate binding format, z-score (AID 743281). The settings on record: microplate NRP2/VEGF-C binding assay; stronger effect = lower value.

The source made the active and inactive calls. Unless noted, how the calls were made is not given here.

`C=CCN1CCC2(C)c3cc(O)ccc3CC1C2C` (configuration not stated): the period change in assay [1] is -0.18 h (inactive). Consider `CCCn1c(C)c(C(=O)c2ccc3ccccc3c2)c2ccccc21`, for which the inhibition in assay [2] was -4% (inactive). Besides, in assay [3], the fluorescence ratio (interference) is 1 (inactive). Turning to `COc1cc(CC(C)N)c(OC)cc1I` (configuration not stated), in assay [2], the inhibition was -3% (inactive). The fluorescence ratio (interference) in assay [3] is 1 (inactive). For `O=C1NC(=O)C(=Cc2ccc(-c3ccc(Cl)cc3)o2)C(=O)N1`, in assay [4], the liver cell % of control worked out at 87% and the parasite % of control was 167% (inactive). Regarding `CC1CC[C@]2(NC1)O[C@H]1C[C@H]3[C@@H]4CC[C@H]5C[C@@H](O)CC[C@]5(C)[C@H]4CC[C@]3(C)[C@H]1[C@@H]2C` (some centres not stated), the survival in assay [5] was 5.67 (inactive). For the same compound, in assay [6], the parasite load remaining is 77.7% (inactive) and the viability was determined as 73.9%. `C[C@H]1O[C@@H](OC2CC[C@]3(C=O)[C@H]4CC[C@]5(C)[C@@H](C6=CC(=O)OC6)CC[C@@]5(O)[C@@H]4CC[C@]3(O)C2)C[C@H](O)[C@@H]1O` (some centres not stated): the survival in assay [5] is 1.42 (inactive). On to `CN1C2CCC1CC(OC1c3ccccc3CCc3ccccc31)C2` (configuration not stated), for which the survival in assay [5] was 0.75 (inactive). Consider `N/C(=N\[N+](=O)[O-])N/N=C\c1ccc(-c2cccc([N+](=O)[O-])c2)o1`, for which, in assay [6], the parasite load remaining was 33.3% (inactive) and the viability came out at 91.9%. Take `NS(=O)(=O)c1ccc(-c2ccc(C=C3C(=O)NC(=O)NC3=O)o2)cc1`: in assay [4], the liver cell % of control amounted to 104% and the parasite % of control is 97.7% (inactive).

Consider `C=CCN1CC[C@]23c4c5ccc(O)c4O[C@@H]2/C(=N\N=C2\CC[C@@]4(O)C6Cc7ccc(O)c8c7[C@@]4(CCN6CC=C)[C@@H]2O8)CC[C@@]3(O)C1C5`, for which, in assay [2], the inhibition was -6% (inactive). In assay [3], the fluorescence ratio (interference) is 0.9 (inactive). As to `CN1C2CC(=O)CC1C(O)C2` (configuration not stated), the survival in assay [5] is 4.08 (inactive). With `O=C1NC(=O)C(=Cc2ccc(-c3ccc(S(=O)(=O)N4CCOCC4)cc3)o2)C(=O)N1`, in assay [4], the liver cell % of control amounted to 98.4% and the parasite % of control is 98.3% (inactive).

In the case of `C[C@@H](N)[C@H](O)c1ccccc1`, the survival in assay [5] is 4.42 (inactive). In assay [6], the parasite load remaining was 62.7% (inactive) and the viability is 76%. Turning to `O=S(=O)(c1c(O)c(Cl)cc(Cl)c1Cl)c1c(O)c(Cl)cc(Cl)c1Cl`, in assay [6], the parasite load remaining was 27.4% (inactive) and the viability stood at 70.9%. For `CCCCCCCCCCCCC/C=C/[C@@H](O)[C@@H](N)COP(=O)([O-])OCC[N+](C)(C)C`, the survival in assay [5] is 95.8 (inactive). The same measure, in the same setting: the value for `CN[C@@H]1CC2(C)OC([C@@H]1OC)n1c3ccccc3c3c4c(c5c6ccccc6n2c5c31)C(=O)NC4` (some centres not stated) was 0.333 (inactive). As to `NC(N)=NOCC[C@@H](N)C(=O)O`, the survival in assay [5] is 14.8 (inactive). For the same compound, in assay [6], the parasite load remaining was 70.5% (inactive) and the viability came to 75.6%. As for `O=C1NC(=O)C(=Cc2ccc(-c3ccc(F)cc3O)o2)C(=O)N1`, in assay [4], the liver cell % of control worked out at 100% and the parasite % of control was 87.6% (inactive). Regarding `C#CC1(O)CC[C@H]2[C@@H]3CCC4=CCCC[C@@H]4[C@H]3CC[C@@]21C` (some centres not stated), the survival in assay [5] is 37.7 (inactive).

On to `CC1(C)C(C=C(Br)Br)C1C(=O)OC(C#N)c1cccc(Oc2ccccc2)c1` (configuration not stated), for which the survival in assay [5] is 82.3 (inactive). As for `O=C1Nc2ccc3ncsc3c2/C1=C/c1cnc[nH]1`, in assay [6], the parasite load remaining was 86.4% (inactive) and the viability worked out at 77.5%.

For the compound `CC[C@H]1CN2CCc3cc(OC)c(OC)cc3[C@@H]2C[C@@H]1C[C@H]1NCCc2cc(O)c(OC)cc21`, the survival in assay [5] is 0.333 (inactive). For the same compound, in assay [6], the parasite load remaining is 8.07% (inactive) and the viability came to 49.7%.

As for `CC(C)C(C(=O)OC(C#N)c1cccc(Oc2ccccc2)c1)c1ccc(Cl)cc1` (configuration not stated), the survival in assay [5] was 79 (inactive). Consider `C=CCN1CC[C@]23c4c5ccc(O)c4O[C@H]2/C(=N\NC(=O)c2ccccc2)CC[C@@]3(O)[C@H]1C5`, for which, in assay [2], the inhibition is -6% (inactive). The fluorescence ratio (interference) in assay [3] was 0.9 (inactive).

For `CCN(CC)C(=O)N[C@@H]1CC2c3cccc4[nH]cc(c34)CC2N(C)C1` (some centres not stated), the survival in assay [5] was 2.5 (inactive). Still for that read-out and setting: the figure for `CCN1C[C@]2(COC)CC[C@H](O)C34C5C[C@@H]6C(OC)C[C@@](O)(C5[C@H]6OC(C)=O)[C@@H](CC32)[C@@H]14` (some centres not stated) is 21.1 (inactive). With `CN(C(Cc1ccc(OOSOc2cccc3cnccc23)cc1)C(=O)N1CCN(c2ccccc2)CC1)S(=O)(=O)c1cccc2cnccc12` (configuration not stated), in assay [6], the parasite load remaining was 43.1% (inactive) and the viability amounted to 153%. With `CC[C@@H]1/C=C\C=C\C[C@H](C)[C@@H](O)[C@@H](C)C(=O)[C@H](C)[C@@H](O)[C@H](C)C(=O)[C@H](C)[C@@H](O)[C@H](C)/C=C/C(=O)O[C@H]2[C@@H](C)[C@@H](CC1)O[C@@]1(CC[C@@H](C)[C@@H](C[C@H](C)O)O1)[C@@H]2C`, the outcome in assay [7] was inactive. As to `CC/C=C\C[C@@H](/C=C/C=C\C/C=C\C/C=C\CCCC(=O)O)OO`, in assay [5], the survival was 90.4 (inactive). Turning to `CN1C2CCC1CC(O)C2` (configuration not stated), the survival in assay [5] is 7.58 (inactive). Besides, in assay [6], the parasite load remaining was 64% (inactive) and the viability stood at 69.9%. Consider `O=C1NC(=O)C(=Cc2ccc(-c3ccc([N+](=O)[O-])cc3)o2)C(=O)N1`, for which, in assay [4], the liver cell % of control is 98% and the parasite % of control was 117% (inactive).

`[Cl-].[Cl][Pt].[NH2-].[NH2-].c1ccncc1`: the inhibition in assay [2] was -3% (inactive). Further, in assay [3], the fluorescence ratio (interference) was 0.9 (inactive).

On to `CC1O[C@@H](O[C@@H]2C=C3CCC4C(CC[C@]5(C)[C@@H](c6ccc(=O)oc6)CC[C@]45O)[C@@]3(C)CC2)C(O)[C@@H](O)[C@H]1O` (some centres not stated), for which the survival in assay [5] was 2.83 (inactive). With `CNS(=O)(=O)c1ccc(-c2ccc(C=C3C(=O)NC(=O)NC3=O)o2)cc1`, in assay [4], the liver cell % of control amounted to 99.7% and the parasite % of control is 111% (inactive). Consider `COC1=C[C@H]2C3=C([C@H]2C1=O)[C@@H](NC(C)=O)CCc1cc(OC)c(OC)c(OC)c13`, for which the survival in assay [5] was 13.2 (inactive). In addition, in assay [6], the parasite load remaining was 78.4% (inactive) and the viability was found to be 74.3%. For the compound `CCN1C[C@]2(C)CC[C@H](OC)[C@]34C2[C@H](OC(C)=O)C2(OCO[C@@]25CC(OC)C2C[C@]3(O)C5[C@H]2OC)[C@@H]14` (some centres not stated), the survival in assay [5] is 5 (inactive). Still for that read-out and setting: the value for `CC(C)C1C(=O)N2CCCC2C2(O)OC(NC(=O)C3CC4c5cccc6[nH]cc(c56)CC4N(C)C3)(C(C)C)C(=O)N12` (configuration not stated) was 8 (inactive). In the case of `COc1ccc(C(=O)OC2C[C@H]3CC[C@@H](C2)N3C)cc1OC` (some centres not stated), the survival in assay [5] was 13.3 (inactive). In assay [6], the parasite load remaining is 68.2% (inactive) and the viability came to 77.3%. In the case of `CCC(C)C1OC2(C=CC1C)CC1CC(CC=C(C)C(OC3CC(OC)C(OC4CC(OC)C(O)C(C)O4)C(C)O3)C(C)C=CC=C3COC4C(O)C(C)=CC(C(=O)O1)C34O)O2` (configuration not stated), the survival in assay [5] is 3.5 (inactive).

With `NS(=O)(=O)c1ccc(-c2ccc(C=C3C(=O)NC(=S)NC3=O)o2)cc1`, in assay [4], the liver cell % of control came to 102% and the parasite % of control was 96.9% (inactive). Consider `CC(=O)O[C@@H]1CC(O[C@@H]2C(C)OC(O[C@@H]3C(C)OC(OC4CC[C@@]5(C)[C@H](CC[C@]6(C)[C@]5(C)C[C@@H](O)[C@]5(C)[C@@H](C7=CC(=O)OC7)CC[C@@]56O)C4)C[C@H]3O)C[C@H]2O)OC(C)[C@H]1OC1OC(CO)[C@@H](O)[C@@H](O)[C@@H]1O` (some centres not stated), for which, in assay [5], the survival is 0.333 (inactive). As to `O=c1cccc2n1CC1CNC[C@@H]2C1`, the survival in assay [5] is 9 (inactive). Moreover, in assay [6], the parasite load remaining is 70.3% (inactive) and the viability amounted to 77.8%. Turning to `C=C[C@@H]1CN2CCC1C[C@@H]2[C@H](O)c1ccnc2ccccc12` (some centres not stated), the survival in assay [5] is 3.33 (inactive). In assay [6], the parasite load remaining was 71% (inactive) and the viability is 77.6%.
